Experimental data published in the supplement of paper PMC3334620.
The full ranking holds about 33,000 sequences; the median of “E-score (-0.5 to 0.5)” is about -0.017, and the highest 2% start at about 0.3. This is one part of a sample in which the highest values are shown more often than they occur.

molecular target: T1, Sut1 (UniProt P53032); experiment: PBM E-score (8-mer binding enrichment) (E-score (-0.5 to 0.5)); higher = stronger / more preferred TF binding; details: protein concentration: 200 nM; construct: GST-full length
T1 sequence: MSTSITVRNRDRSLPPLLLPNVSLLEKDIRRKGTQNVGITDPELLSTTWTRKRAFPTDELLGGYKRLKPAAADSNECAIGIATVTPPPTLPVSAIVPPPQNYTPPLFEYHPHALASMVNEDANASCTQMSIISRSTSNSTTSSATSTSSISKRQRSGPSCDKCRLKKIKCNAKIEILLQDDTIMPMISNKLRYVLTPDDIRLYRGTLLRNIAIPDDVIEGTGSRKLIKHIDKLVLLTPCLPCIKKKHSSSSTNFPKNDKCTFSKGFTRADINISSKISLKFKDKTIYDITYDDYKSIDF
Procedure, shortened: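 Each ungapped eight-base word and its reverse complement, pooled, received an E-score from the Universal PBM Analysis Suite. Underlying scans, normalised with masliner, recorded fluorescent anti-GST bound to GST-tagged yeast transcription factors. These were applied at about 100-200 nM to universal all-10-mer Agilent arrays double-stranded by primer extension.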

Sequence	PBM E-score
ATGATCGC	-0.106
GTAATTCA	0.182
AAGTCTAC	0.004
ATTCCAAG	0.0681
GAGTCGGC	0.00136
ACCAAAGG	-0.0819
CTGGAGCC	-0.204
CTTACTCC	0.365
CATGTGAC	-0.0811
ATTTTAGG	0.113
GAGTCCGC	0.282
CCTTCGGC	-0.233
CCTGATTC	-0.00501
GCCCCGAA	0.184
TGTCCGAA	0.428
AGGAGATC	0.0207
AGGAGCTC	-0.18
CAATTTTA	0.234
CATCGGAG	0.435
AAGCCAAC	0.118
AGACCGCA	-0.0648
CACGTGCC	-0.186
AAAATCGC	0.159
GCTCCGCC	0.0486
CAAGTTGC	0.0786

Sequence	PBM E-score
ACTTCGGC	0.14
ACTAAAAC	0.159
AGTGTAGC	-0.123
ATTAGATC	0.0421
AATTAAAC	0.329
AGCCCATA	-0.137
ACTTAAAA	0.307
CGGGGCTC	0.0261
AAATAACT	0.228
AAGACTTC	-0.196
AGTGTATG	0.14
TATGAACA	0.0917
CCGGAGCC	0.396
CGGAGACC	0.315
TAACTGCA	0.0867
AAACTCCA	0.297
AAGATAGG	0.013
CACCGTAA	0.0107
AACGGACT	0.444
ATACGTTC	-0.101
AGAAGCCC	0.167
TTCCGGAA	0.395
ACGCCTCG	-0.115
AGTTAAGA	0.0414
AGGTCTTC	-0.256

Sequence	PBM E-score
AATCGGAG	0.396
AGTTTATC	0.17
CTGTCCGA	0.192
TAGCTATA	-0.0172
TCAGGAGA	0.0262
CATTATTC	0.231
ACAAATAC	0.205
AAATGTAG	0.0326
AGCCGGTC	-0.166
AGTGGCGA	0.0883
TTATACAA	0.326
CGATTAAA	0.237
ACGGATAA	0.103
CCACCGGA	0.362
CATGCAGA	-0.15
CCCGGATC	0.213
ACTCGGAA	0.323
CCTAATTA	0.039
GTCACGAC	-0.0628
GCTCATGA	-0.172
ACTCCGAC	0.489
CGGAGTCA	0.474
AGGATAAT	0.113
AGGACTCA	-0.114
CTCATTAA	0.119

Sequence	PBM E-score
AATCGGAA	0.38
ACAGTCAA	-0.0644
CCGGGCCG	0.155
CGACGCTA	-0.089
ATCCCAAT	0.0805
ATTCGGCG	-0.0582
AGTATAAC	0.185
ATCTTATC	0.154
AACCCGGA	0.333
ATTTTCCG	0.4
CCGATTGC	0.109
ATCGGAAG	0.253
ACTCGTCG	-0.174
AGGGGCCC	-0.217
ATTAAAGA	0.311
CCCGGATA	0.123
CGAGTATA	0.0489
ACTCCGCT	0.452
ACCCTATC	0.0201
GATCCGGC	0.0532
TATATAGA	0.278
CAAGTCAG	-0.0539
AGATTTAA	0.00422
AGGACTTA	-0.0276
ACGGACGA	0.1

Sequence	PBM E-score
GTTCGACA	-0.0722
TATAATAA	0.298
GAAGCTCA	-0.033
AAATTACT	0.234
GACGCCTC	-0.125
CTCGGAGA	0.419
ACTCCGCG	0.476
ACCTGTGG	-0.141
ACTACTCT	-0.0164
AACGGACC	0.191
ATTATAAA	0.275
ACCCCCGG	-0.0829
GTGATAAA	0.0786
CAGCTCCC	-0.181
GCCGAGGA	0.1
CCGTTCTC	0.0465
AGGTCCGG	0.461
CTGAGCTC	0.119
CCCGGACG	-0.12
CTCCGACC	0.391
CCAACTCC	0.387
AACAAATT	0.306
AGTGCATG	-0.0963
CGCCCGGA	0.361
TCATATAA	0.121

Sequence	PBM E-score
AACTCCGC	0.492
GAGAATGC	0.0169
ATAGTCCC	-0.206
AACTTTAG	0.189
ATTCCGTA	0.296
AATTATTG	0.173
CCCCCGGG	-0.174
CCGGACAA	0.283
CGAGTCCC	0.014
ATACGAGA	-0.0254
GACTCCTA	0.0134
AATCGGCC	-0.109
AAGTCCCT	-0.131
CTATCGGA	0.337
CACTCCGA	0.471
AAGTCCTC	0.0867
GGCTTACA	0.0643
TCTTTTCA	0.178
AGACGGCT	-0.121
GAGTCCAC	-0.108
ACCTTGCT	-0.0591
AATTTTAA	0.295
GATGCTAA	0.0485
GTAATCGA	0.0961
AGGAGGAG	-0.183

Sequence	PBM E-score
ATAAAGAG	0.0458
CAAATTCA	0.0268
GACCCCGA	0.0897
GGTCCGAC	0.24
TCAAAGGA	-0.0285
CCTCCGAA	0.121
CGGGGTTA	0.382
ACTATTCT	0.0103
AGGCTCCA	-0.178
ATCCGGAG	0.414
GTAATTTA	0.221
ATGCAGCA	-0.134
GACGCAGC	-0.199
CAATCAGG	-0.167
ATTATTCA	0.289
CCCCGAAA	0.301
ATTATAAG	0.193
GCTCCGGA	0.442
CATGGGTC	-0.185
AGCTATCA	-0.0476
ATCCGAAC	0.213
GCCCGAAC	-0.00475
CACCGAAA	0.137
CTTTTGTA	0.259
ATTACATA	0.154

Sequence	PBM E-score
ATTCCCTA	0.11
CCAACCCG	-0.172
CGTTCGGC	-0.0654
ATATTTAA	0.303
AGAAAGCT	0.126
GCACAGTA	-0.0754
ATCCGTAC	0.178
AGTAATAC	0.133
TGTCTGAA	0.0592
AATCCGGA	0.368
AAATTGCA	-0.0262
GCGGAGTA	0.458
GACTAATA	0.196
CATTCGGC	-0.0155
GGATAGCC	0.0369
GCAACTCA	0.0595
GTTCCGCA	0.0832
ACGTACTA	-0.0235
GTCGTTGA	-0.0946
CTAGCGCA	-0.174
ATCCGCAC	-0.0365
AGTAATAG	0.063
CGTCCGAA	0.125
AACCCTAC	-0.287
CGGACCTC	0.411

Sequence	PBM E-score
CGACTTGA	0.06
AGTCTCTG	-0.12
AAGTCTGA	-0.193
ACTCCTAG	-0.0737
TGGGTTAA	-0.0031
ACCCACTC	0.00249
GGGACCAA	-0.115
TATATATA	0.381
GCTTCCCA	-0.179
AAAGCCCG	0.208
ACAAATAG	0.113
AAGCCGGA	0.331
TAGTCCCA	-0.21
TCGATCAA	-0.00575
CTTAAAGA	0.111
AGGCCATG	-0.206
ATATGAGG	-0.0891
GTGCGGAA	0.0942
ATTTCAAA	0.219
ACTACAAG	0.0409
